# Values joined by “and” are separate entries in the source; they are usually repeats but may differ in a detail not shown here. Equal values may be shown once. In all, about 2,000 compounds went through this assay and about 100 (5%) were called active. No stated cut-off is given here; in the data, active means z-score above about 2; inactive means the rest. Many of the other results were omitted from the sample, so actives are more common in it than they were.
# Assay: supercomplex reporter luminescence per Hoechst cell count – Hoechst nuclei count (AID 1645838);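 further: control cybrid cells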;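 on z-score: higher means more mitochondrial supercomplex formation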
# Settings: Cells, luminescence/Hoechst cell count ratio; for z-score: stronger effect = higher value; for cell count: measured here: cell number, Hoechst nuclei count
# [1] = library stock concentration (final well concentration not given) 46 uM
# [2] = library stock concentration (final well concentration not given) 278 uM
# [3] = library stock concentration (final well concentration not given) 1.67 mM
# [4] = library stock concentration (final well concentration not given) 10 mM
# [5] = library stock concentration (final well concentration not given) 80 uM
# [6] = library stock concentration (final well concentration not given) 400 uM
# [7] = library stock concentration (final well concentration not given) 2 mM
smiles,measurement,setting,value
Cc1ccc(C(=O)Nc2ccc(Oc3cc4cnn(C)c4cc3-c3cn[nH]c3)c(F)c2)c(=O)n1-c1ccc(F)cc1,z-score,[1],-0.888 (inactive)
same,z-score,[2],-0.95 (inactive)
same,z-score,[3],-1.73 (inactive)
same,z-score,[4],-2.48 (inactive)
same,cell count,[1],7640
same,cell count,[2],6950
same,cell count,[3],7070
same,cell count,[4],6390
CC/C=C\C/C=C\C/C=C\C/C=C\C/C=C\CCCC(=O)O[C@H](COCCCCCCCCCCCCCCCC)COP(=O)([O-])OCC[N+](C)(C)C,z-score,,-1.23 (inactive)
same,cell count,,5300
CCCCC[C@H](O)/C=C/[C@@H]1[C@@H](C/C=C\CCCC(=O)NC(CO)CO)[C@@H](O)C[C@H]1O,z-score,,-0.166 (inactive)
same,cell count,,5460
CN1CCc2c(c3ccccc3n2Cc2ccc(C(=O)NO)cc2)C1,z-score,[1],-0.165 (inactive)
same,z-score,[2],-0.118 (inactive)
same,z-score,[3],-0.0772 (inactive)
same,z-score,[4],0.0302 (inactive)
same,cell count,[1],5170
same,cell count,[2],5040
same,cell count,[3],4790
same,cell count,[4],4770
Cn1cc(CNCC2CCN(c3ncc(C(=O)NO)cn3)CC2)c2ccccc21,outcome,library stock 400 µM,inactive; censored for cell count
same,outcome,library stock 2 mM,inactive; censored for cell count
same,outcome,library stock 10 mM,inactive; censored for cell count
same,z-score,[5],10.5 (active)
same,cell count,[5],1710
COc1cc(C(=O)NS(=O)(=O)c2ccccc2C)ccc1Cc1cn(C)c2ccc(NC(=O)OC3CCCC3)cc12,z-score,,-0.169 (inactive)
same,z-score,[5],-0.186 (inactive)
same,z-score,[6],0.251 (inactive)
same,z-score,[7],-0.394 (inactive)
same,z-score,[4],0.0319 (inactive)
same,cell count,,4650
same,cell count,[5],5870
same,cell count,[6],5520
same,cell count,[7],5910
same,cell count,[4],4990
Nc1nc(OC(c2ccc(-c3cccc(F)c3)cc2)C(F)(F)F)cc(-c2ccc(CC(N)C(=O)O)cc2)n1 (configuration not stated),z-score,[5],-0.00893 (inactive)
same,z-score,[6],-0.406 (inactive)
same,z-score,[7],-0.0477 (inactive)
same,z-score,[4],-0.333 (inactive)
same,cell count,[5],4780
same,cell count,[6],5340
same,cell count,[7],4660
same,cell count,[4],4880
CCCCCC(=O)CC[C@H]1C(=O)C[C@H](O)[C@@H]1C/C=C\CCCC(=O)O,z-score,,0.618 (inactive)
same,cell count,,5420
CS(=O)(=O)Nc1ccc([N+](=O)[O-])cc1Oc1ccccc1,z-score,,1.64 (inactive)
same,cell count,,4310
CN1CCN(c2ccc(Nc3c4ccccc4nc4ccccc34)cc2)CC1,outcome,library stock 2 mM,inactive; censored for cell count
same,outcome,library stock 10 mM,inactive; censored for cell count
same,z-score,[1],0.226 (inactive)
same,z-score,[5],-0.0401 (inactive)
same,z-score,[2],0.109 (inactive)
same,z-score,[6],1.07 (inactive)
same,z-score,[3],0.208 (inactive)
same,cell count,[1],6220
same,cell count,[5],5080
same,cell count,[2],5990
same,cell count,[6],4020
same,cell count,[3],6120
COc1cc(NS(C)(=O)=O)ccc1Nc1c2ccccc2nc2ccccc12,outcome,library stock 2 mM,inactive; censored for cell count
same,outcome,library stock 10 mM,inactive; censored for cell count
same,z-score,[5],0.627 (inactive)
same,z-score,[6],2.51 (active)
same,cell count,[5],4290
same,cell count,[6],2280
COCC(c1ccc(C(F)(F)F)cc1)N1CCN(C2(C)CCN(C(=O)c3c(C)ncnc3C)CC2)CC1C (configuration not stated),z-score,[5],-0.275 (inactive)
same,z-score,[6],-0.0621 (inactive)
same,z-score,[7],-0.0993 (inactive)
same,z-score,[4],0.309 (inactive)
same,cell count,[5],6100
same,cell count,[6],5370
same,cell count,[7],5980
same,cell count,[4],5030
CC(C(=O)Nc1cccc(N=Cc2c(O)ccc3ccccc23)c1)c1ccccc1 (configuration not stated),z-score,,-0.78 (inactive)
same,cell count,,5730
COc1ccccc1Oc1c(NS(=O)(=O)c2ccc(C)cn2)nc(-c2ccncc2)nc1OC,z-score,[1],-0.0599 (inactive)
same,z-score,[2],-0.113 (inactive)
same,z-score,[3],0.0903 (inactive)
same,z-score,[4],0.0187 (inactive)
same,cell count,[1],7280
same,cell count,[2],6760
same,cell count,[3],7600
same,cell count,[4],7550
CCCCCCCCCCCCCCCC(=O)OC[C@H](COP(=O)([O-])OCC[N+](C)(C)C)OC(=O)CCCCCCCC(=O)/C=C/C(=O)O,z-score,,-0.738 (inactive)
same,cell count,,5950
CCCCC[C@H](O)/C=C/[C@@H]1[C@H](C/C=C\CCCC(=O)O)[C@@H](O)C[C@H]1O,z-score,,-0.418 (inactive)
same,cell count,,5540
Cc1cc(Nc2cc(NC(=O)c3c(Cl)cccc3Cl)ccn2)nc(N)n1,outcome,library stock 10 mM,inactive
same,z-score,[1],-0.552 (inactive)
same,z-score,[2],2.25 (active)
same,z-score,[3],7.34 (active)
same,cell count,[1],7000
same,cell count,[2],3680
same,cell count,[3],1560
O=C(Nc1ccc(S(=O)(=O)Nc2ccccc2Cl)c(Cl)c1)c1ccccn1,z-score,[5],-0.0523 (inactive)
same,z-score,[6],0.247 (inactive)
same,z-score,[7],0.0843 (inactive)
same,z-score,[4],-0.408 (inactive)
same,cell count,[5],5940
same,cell count,[6],5620
same,cell count,[7],5480
same,cell count,[4],5970
Cc1cc(Nc2ccc(NC(=O)c3ccc(Nc4ccnc5ccccc45)cc3)cc2)nc(N)n1,outcome,library stock 10 mM,inactive; censored for cell count
same,z-score,[5],-0.573 (inactive)
same,z-score,[6],-0.616 (inactive)
same,z-score,[7],-0.871 (inactive)
same,cell count,[5],6440
same,cell count,[6],6580
same,cell count,[7],6140
COc1ccc(C(=O)C(=O)c2ccccc2)cc1,z-score,[1],-0.147 (inactive)
same,z-score,[2],-0.127 (inactive)
same,z-score,[3],-0.0906 (inactive)
same,z-score,[4],-0.261 (inactive)
same,cell count,[1],5340
same,cell count,[2],4770
same,cell count,[3],4920
same,cell count,[4],4940
CCCCCCCCCCCCCCCC(=O)SCCOP(=O)([O-])OCC[N+](C)(C)C,z-score,,0.0631 (inactive)
same,cell count,,5610
COc1cc(C(=O)NC2CCN(C)CC2)ccc1Nc1ncc2c(n1)N(C1CCCC1)C(C)CC(=O)N2C (configuration not stated),outcome,library stock 10 mM,inactive; censored for cell count
same,z-score,[5],-0.18 (inactive)
same,z-score,[6],-0.538 (inactive)
same,z-score,[7],-0.076 (inactive)
same,cell count,[5],4460
same,cell count,[6],4710
same,cell count,[7],4310
COc1cc(C(=O)N2CCC(N3CCN(C)CC3)CC2)ccc1Nc1ncc2c(n1)N(C)c1ccccc1C(=O)N2C,z-score,[5],-0.05 (inactive)
same,z-score,[6],0.293 (inactive)
same,z-score,[7],2.34 (active)
same,z-score,[4],4.4 (active)
same,cell count,[5],4870
same,cell count,[6],4880
same,cell count,[7],4160
same,cell count,[4],3320
CCC1C(=O)N(C)c2cnc(Nc3ccc(C(=O)NC4CCN(C)CC4)cc3OC)nc2N1C1CCCC1 (configuration not stated),outcome,library stock 80 µM,inactive; censored for cell count
same,outcome,library stock 400 µM,inactive; censored for cell count
same,outcome,library stock 2 mM,inactive; censored for cell count
same,outcome,library stock 10 mM,inactive; censored for cell count
CCCCC[C@@H](O)/C=C/[C@@H]1[C@H](C/C=C\CCCC(=O)O)[C@@H](O)C[C@H]1O,z-score,,-0.594 (inactive)
same,cell count,,5750
COCCOc1ccc2c(c1)ncn2-c1ccc2cccc(N3CCC(N)CC3)c2n1,outcome,library stock 10 mM,inactive; censored for cell count
same,z-score,[5],1.84 (inactive)
same,z-score,[6],2.21 (active)
same,z-score,[7],2.12 (active)
same,cell count,[5],4940
same,cell count,[6],5070
same,cell count,[7],4020
CCCCC[C@H](O)CC[C@@H]1[C@@H](C/C=C\CCCC(=O)O)[C@@H](O)C[C@H]1O,z-score,,-1.49 (inactive)
same,cell count,,6030
CCCCC[C@H](O)/C=C/[C@@H]1[C@H](CCCCCCC(=O)O)[C@@H](O)C[C@H]1O,z-score,,0.0726 (inactive)
same,cell count,,4940
CCN(CC)c1ccc(C2=C(Cl)C(=O)c3ncccc3C2=O)cc1,z-score,,-0.697 (inactive)
same,cell count,,3780
c1nc2nc(Nc3ccc(N4CCOCC4)cc3)nc(NC3CCCCC3)c2[nH]1,outcome,library stock 2 mM,inactive; censored for cell count
same,outcome,library stock 10 mM,inactive; censored for cell count
same,z-score,[5],-0.0131 (inactive)
same,z-score,[6],1.19 (inactive)
same,cell count,[5],4690
same,cell count,[6],2200
c1ccc2c(Oc3nc(Nc4ccc(N5CCOCC5)cc4)c4ncn(C5CCCCC5)c4n3)cccc2c1,z-score,,-0.437 (inactive)
same,cell count,,5560
Cc1cc(N2CCOCC2)ccc1Nc1nc(NC2CCCCC2)c2[nH]cnc2n1,z-score,[1],-0.914 (inactive)
same,z-score,[2],-0.363 (inactive)
same,z-score,[3],3.33 (active)
same,z-score,[4],3.68 (active)
same,cell count,[1],7450
same,cell count,[2],5730
same,cell count,[3],2040
same,cell count,[4],2130
NC(N)=NN=Cc1ccc(Cl)c(Cl)c1,z-score,[5],-0.108 (inactive)
same,z-score,[6],0.196 (inactive)
same,z-score,[7],-0.953 (inactive)
same,z-score,[4],-0.658 (inactive)
same,cell count,[5],5310
same,cell count,[6],4750
same,cell count,[7],4910
same,cell count,[4],4260
CCCCC[C@H](O)/C=C/[C@H]1[C@H](O)CC(=O)[C@@H]1CCCCCCC(=O)NCCO,z-score,,0.115 (inactive)
same,cell count,,5420
NC1=NC(=O)/C(=C/c2ccc(O)cc2)S1,z-score,,0.333 (inactive)
same,cell count,,5020
CCCCCCCC/C=C\CCCCCCCC(=O)OCC(O)COP(=O)(O)O (configuration not stated),z-score,,-0.58 (inactive)
same,cell count,,5650
O=C(O)CCC/C=C\C[C@@H]1[C@@H](/C=C/[C@@H](O)COc2cccc(C(F)(F)F)c2)[C@H](O)C[C@@H]1O,z-score,,-0.654 (inactive)
same,cell count,,5730
Cc1ccc(COC(=O)N2CCC(CNc3ncccn3)C(F)C2)cc1 (configuration not stated),z-score,[5],-0.136 (inactive)
same,z-score,[6],0.087 (inactive)
same,z-score,[7],-0.148 (inactive)
same,z-score,[4],-0.243 (inactive)
same,cell count,[5],5400
same,cell count,[6],5130
same,cell count,[7],5140
same,cell count,[4],5210
O=C(O)c1ccc(-c2c[nH]c3ncc(-c4ccccc4)cc23)cc1C1CCCC1,z-score,[1],-0.226 (inactive)
same,z-score,[2],-0.179 (inactive)
same,z-score,[3],-0.154 (inactive)
same,z-score,[4],2.58 (active)
same,cell count,[1],6280
same,cell count,[2],6090
same,cell count,[3],5580
same,cell count,[4],1970
CCCS(=O)(=O)Nc1ccc(F)c(C(=O)c2c[nH]c3ncc(-c4ccc(Cl)cc4)cc23)c1F,z-score,[5],-0.652 (inactive) and -0.181 (inactive)
same,z-score,[6],-0.587 (inactive) and -0.185 (inactive)
same,z-score,[7],-0.572 (inactive) and -0.608 (inactive)
same,z-score,[4],0.969 (inactive) and -0.885 (inactive)
same,cell count,[5],4780 and 6010
same,cell count,[6],4780 and 5900
same,cell count,[7],4410 and 5850
same,cell count,[4],2140 and 5020
Cn1cc(C=C2C(=O)Nc3cccnc32)c2ccccc21,z-score,[5],-0.136 (inactive)
same,z-score,[6],-0.0135 (inactive)
same,z-score,[7],-0.221 (inactive)
same,z-score,[4],-0.519 (inactive)
same,cell count,[5],5300
same,cell count,[6],5320
same,cell count,[7],5410
same,cell count,[4],4520
Cn1c(SCC(=O)N2CCCC2C(=O)Nc2ccccc2-c2ccccc2)nc2ccccc21 (configuration not stated),z-score,[5],-0.422 (inactive)
same,z-score,[6],-0.389 (inactive)
same,z-score,[7],-0.142 (inactive)
same,z-score,[4],-0.283 (inactive)
same,cell count,[5],5510
same,cell count,[6],5800
same,cell count,[7],5780
same,cell count,[4],5710
CC(C)CCOc1ccc(NC(=S)Nc2ccc(OCCC(C)C)cc2)cc1,z-score,,-0.0536 (inactive)
same,cell count,,5220

# — PubChem BioAssay AID1645838 (ICCB-Longwood Screening Facility, Harvard Medical School, 2021)
